In the supplement of paper PMC4954754:
± gives the uncertainty stated by the source.

System: HEK293T-Rex XBP1-RLuc
Assay: XBP1-RLuc splicing reporter activation, triplicate, relative to 500 nM thapsigargin (% of thapsigargin); higher = stronger IRE1/XBP1s reporter activation
Settings: 6.8 µM; 18 h; screen: confirmation
Method: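 HEK293T-Rex cells stably expressing the ERSE-firefly luciferase (BiP promoter, ATF6-preferring) or XBP1-splicing Renilla luciferase (IRE1/XBP1s) reporter, 1536-well plates, compound at 6.8 µM for 18 hr at 37 °C; luminescence read […] and expressed as % activation = 100*(compound - median DMSO)/(median 500 nM thapsigargin - median DMSO). Primary screen was single-pass; confirmation screen in triplicate (mean ± SD).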

| Structure (SMILES) | XBP1-RLuc splicing reporter activation |
| --- | --- |
| O=C(N/N=C/c1ccc(Cl)cc1)c1n[nH]c2c1CCCC2 | 3.79 ± 8.1 |
| CC1(C)Cc2ccccc2/C(=C/C(=O)C(=O)N/N=C/c2ccc(O)c(O)c2)N1 | 16.2 ± 2.9 |
| Cc1ccc(O)c(NC(=O)CN(C)S(=O)(=O)c2ccc(Cl)cc2)c1 | 15.1 ± 3.3 |
| Cc1cc2nc(-c3ccc(SCC#N)nc3)[nH]c2cc1C | 2.7 ± 0.91 |
| CCc1ccc(NC(=O)/C=C/c2ccco2)cc1 | 4.88 ± 0.83 |
| Nc1cn(-c2ccccc2)nc1-c1cccs1 | 50.6 ± 2.8 |
| CCc1nc2sc(C(=O)c3ccccc3)c(N)c2cc1C | 2.72 ± 1.5 |
| O=C(Nc1nc2c(s1)CCCC2)c1cccc2ccccc12 | 3.36 ± 1.8 |
| Cc1ccc(O)c(NC(=O)c2cc(-c3ccc(O)cc3)on2)c1 | 22.4 ± 1.8 |
| Cc1ccn2cc(-c3ccc(O)c(O)c3)nc2c1 | 17.8 ± 5 |
| COc1cccc(C2=NOC(C(=O)Nc3cc(C)ccc3O)C2)c1 (stereo not drawn) | 14.1 ± 0.22 |
| CN(C)c1ccc(/C=C(/C#N)C(=O)Nc2ccc(O)cc2)cc1 | 22.2 ± 0.63 |
| NC(=O)c1c(NC(=O)c2cccc3ccccc23)sc2c1CCC2 | 9.06 ± 0.86 |
| O=C1N/C(=C/c2ccc(O)cc2)C(=O)N1c1cccc(Cl)c1 | 61.1 ± 1.4 |
| COc1ccc(-c2csc(N(CC3CCCO3)C(=O)CCl)n2)cc1 (stereo not drawn) | 2.74 ± 0.89 |
| O=C(c1ccccc1)c1c(O)ccc2c(C(=O)c3ccccc3)c(O)ccc12 | 15.8 ± 2.8 |
| COc1cccc(-c2cc(C(=O)Nc3cc(C)ccc3O)on2)c1 | 12.2 ± 1.9 |
| O=C(N/N=C\C(Br)=C\c1ccccc1)c1n[nH]c2c1CCCC2 | 7.86 ± 1.6 |
| C(=C\c1ccccc1)/C=N/Nc1nc2ccccc2[nH]1 | 5.21 ± 0.2 |

| Structure (SMILES) | XBP1-RLuc splicing reporter activation |
| --- | --- |
| Cc1ccc(O)c(NC(=O)CCc2ccccc2)c1 | 17.5 ± 1.9 |
| COCCNC(=O)c1cc(-c2cccs2)on1 | 6.38 ± 1.2 |
| COc1ccc(C2=Nn3c(nnc3-c3ccc(OC)cc3)SC2)cc1 | 10.4 ± 1.3 |
| O=C1/C(=C/c2ccc(O)c(O)c2)SC(=S)N1c1ccc(O)cc1 | 14.6 ± 1.1 |
| N#C/C(=C/c1ccc(O)c(O)c1)c1nc2ccccc2[nH]1 | 10.3 ± 0.38 |
| Cc1nc(-c2ccc(C(=O)Nc3ccc(O)cc3)cc2)cs1 | 19.3 ± 0.19 |
| O=c1[nH]c(/C=C2\C=Nc3ccccc32)c(O)n1-c1ccc(Cl)cc1 | 43.1 ± 3.6 |
| CCCCNNC(=O)c1ccc(Br)cc1 | 9.12 ± 0.67 |
| Nc1nc(Nc2ccc(Cl)c(Cl)c2)nc2ccccc12 | 11.3 ± 0.79 |
| CCCNC(=O)c1cc(-c2cccs2)on1 | 5.97 ± 0.33 |
| Oc1ccc(/C=N/Nc2cccc(Cl)n2)c(O)c1 | 10.9 ± 0.95 |
| COc1ccccc1-c1nnc(Nc2nc3c(OC)cccc3s2)o1 | 10.2 ± 1 |
| Oc1ccccc1/C=N\Nc1nc2ccccc2o1 | 19.1 ± 1.9 |
| Cc1ccc(O)c(NC(=O)CSc2ccccc2)c1 | 10.5 ± 5.2 |
| CCOc1cccc(/C=C2\NC(=S)N(C)C2=O)c1O | -2.09 ± 0.54 |
| O=C(N/N=C/c1ccc(O)c(O)c1)c1cccc(Cl)c1 | 6.18 ± 0.63 |
| CCCCCC(=O)Nc1ccc(C(=O)Nc2ccccc2O)cc1 | 9.29 ± 0.42 |
| Cc1ccc(O)c(-c2cc(C(F)(F)C(F)F)no2)c1 | 13.8 ± 1.5 |
| O=c1[nH]c(COc2ccccc2)nc2sc3c(c12)CCCC3 | 4.82 ± 0.69 |
